The panel holds about 83,000 compounds, 20% with a hit somewhere; the sample as a whole holds those more often.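 Treatment: one concentration, 48 hours, 96-well format. Scoring: percent growth, with anything below 10 considered active.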 Values without a mark were called inactive. Active and inactive are the calls of the source.
These molecules were tested on HL-60(TB) leukemia (assay: NCI-60 one-dose screen, 48 h (100 = growth as untreated, 0 = no growth, -100 = all killed)). Conditions: 10 µM unless noted.

For `O=C(Nc1ncccc1OCc1ccccc1)NC1CCCCCC1`, which growth is on record?
Its growth is 57.7%.

With `Cn1c(=O)c(C#N)c(-c2ccco2)n2c(S(=O)(=O)Cc3ccccc3)nnc12` as the molecule, how does the growth read?
Its growth is 103%.

For `CO[C@H]1/C=C/O[C@@]2(C)Oc3c(C)c(O)c4c(O)c(c(/C=N/N5C(C)CN(Cc6ccc(C#N)cc6)CC5C)c(O)c4c3C2=O)NC(=O)/C(C)=C\C=C\[C@H](C)[C@H](O)[C@@H](C)[C@@H](O)[C@@H](C)[C@H](OC(C)=O)[C@@H]1C` (some centres not stated), which growth is on record?
Its growth is -37% (active).

Which growth does the source give for `COc1ccc(Nc2cnc3cc(NS(=O)(=O)c4ccc(C)cc4)ccc3n2)cc1` here?
The growth was 70%.

`CC(=O)c1ccc(C)cc1` was tested. Which growth did it give?
Its growth is 93.4%.

For `CC(C)N(C(=O)c1ccccc1)C(C)C`, which growth is on record?
The growth was 100%.

Which growth does the source give for `COc1ccc(-c2cc(-c3cc(OC)c(OC)c(OC)c3)c(C#N)c(=O)n2CCCCCC(=O)NO)cc1` here?
The growth was 103%.

With `Cc1cc2c(C)c3cc(C)c(N)cc3nc2cc1N` as the molecule, how does the growth read?
Its growth is 19%.

How did the growth turn out when `N#C/C(=C\c1ccc(-c2ccc(Cl)c(Cl)c2)o1)c1nc(-c2ccco2)cs1` was run?
The growth was 103%.

With `COc1ccc(-c2c(C)nn3c(NCCN4CCOCC4)cc(C)nc23)cc1OC` as the molecule, how does the growth read?
The growth was 107%.

How did the growth turn out when `Nc1nc(SN=Nc2ccc(S(N)(=O)=O)cc2)c2[nH]cnc2n1` was run?
The growth was -16% (active).

How did the growth turn out when `Cc1cc2ccccc2c[n+]1CC(=O)c1ccc(-c2ccccc2)cc1` was run?
The growth was 22.5%.

Which growth does the source give for `O=C(Nc1cccc(C(F)(F)F)c1)C(Cl)Cl` here?
Its growth is 94.1%.

How did the growth turn out when `COc1ccc2c3c([nH]c2c1)C(=O)c1nc(C)ccc1C3=O` was run?
Its growth is 59%.

For `CN(C)[C@@H]1C(=O)C(C(N)=O)=C(O)[C@@]2(O)C(=O)C3=C(O)c4c(O)cc(CN5CCc6ccccc6C5)c(Cl)c4C[C@H]3C[C@@H]12`, which growth is on record?
Its growth is -64.8% (active).

With `Cc1ccc2c3c(cccc13)-c1ccccc1C2=O` as the molecule, how does the growth read?
Its growth is 99%.

Which growth does the source give for `CCNCCNc1cc(-c2ccc(C(=O)OC)cc2)c(C#N)c2nc3ccccc3n12` here?
The growth was -57.2% (active).

Which growth does the source give for `Cc1ccc(-c2csc(N)n2)cc1` here?
The growth was 112%.

`CCOc1cc2c(cc1OCC)C(c1cc(OC)c(O)cc1Cl)NCC2` (configuration not stated) was tested. Which growth did it give?
Its growth is 91.7%.

For `Cc1ccc(/C(C#N)=C/c2ccc3c(c2)OCO3)cc1`, which growth is on record?
The growth was 67.5%.

`Cc1c(-c2ccc(O)cc2)n(Cc2ccc(OCCN3CCCCCC3)cc2)c2ccc(O)cc12` was tested. Which growth did it give?
Its growth is 74.6%.

How did the growth turn out when `CCOC(=O)C1=C(C)n2nc(CC#N)c(C#N)c2NC1c1ccc(CC)cc1` (configuration not stated) was run?
The growth was 115%.

With `COc1ccc(N=Cc2c(O)ccc3c2oc2cc(Cl)c(O)c(Cl)c23)cc1` as the molecule, how does the growth read?
Its growth is 86.6%.

Which growth does the source give for `Clc1cc(Br)ccc1-c1ccc(CNCC2CCNCC2)o1` here?
The growth was 67.7%.

`C=CC[P+](c1ccccc1)(c1ccccc1)c1ccccc1` was tested. Which growth did it give?
The growth was 4.03% (active).

With `O=C1Nc2ccccc2C12CC(c1ccccc1)=NN2` (configuration not stated) as the molecule, how does the growth read?
Its growth is -8.55% (active).

With `CCOC(=O)c1nnn(-c2no[n+]([O-])c2-c2ccc(OC)cc2)c1COc1cccc2cccnc12` as the molecule, how does the growth read?
The growth was -18.3% (active).

— PubChem BioAssay (NCI)
